rCAG binder: binders of r(CAG) RNA repeats, primary screen, biochemical, fluorescence; inhibition, % at 3 µM; r(CAG) RNA repeat, TO-PRO-1 dye displacement fluorescence; 370,000 compounds, 1.3% hits;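 active = inhibition above the plate cutoff, the mean of all test compounds on that plate plus 3 SD, cut at about 35% in these data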;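 also: higher means more dye released from RNA so lower well fluorescence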
bovine MsrA act: bovine MsrA enzyme activators, primary screen, biochemical, absorbance, HTS. Methionine sulfoxide reductase A (Bos taurus). purified bovine MsrA, absorbance read-out. activation, % at 10.6 µM. 360,000 compounds, 0.3% hits. AID 602163, 2012; in the data active = activation above about 7.5%
PG9 binder: binders of HIV-1 gp120 antibody PG9, primary screen, biochemical, TR-FRET | inhibition, % at 6.7 µM | TR-FRET gp120-PG9 antibody binding | HIV-1 gp120 / PG9 antibody interaction | 360,000 compounds, 0.43% hits | AID 624416, 2012; in the data active = inhibition above about 8.5%
MsrA inh: bovine MsrA enzyme inhibitors, primary screen, biochemical, absorbance, HTS | inhibition, % at 15.5 µM | 360,000 compounds, 0.75% hits | Methionine sulfoxide reductase A (Bos taurus) | purified bovine MsrA, absorbance read-out | AID 651718, 2012
HGIII-sPLA2 inh: human group III sPLA2 inhibitors, primary screen, biochemical, QFRET, BODIPY PC-A2 liposome substrate. inhibition, % at 12.2 µM. 370,000 compounds, 0.56% hits. Group 3 secretory phospholipase A2 (Homo sapiens), Q9NZ20. QFRET BODIPY PC-A2 liposome hydrolysis, fluorescence;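 active = inhibition above mean plus 3 SD of compounds lying within the high and low control bounds, cut at about 19% in these data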
Target sequence (Q9NZ20 whole entry, looked up): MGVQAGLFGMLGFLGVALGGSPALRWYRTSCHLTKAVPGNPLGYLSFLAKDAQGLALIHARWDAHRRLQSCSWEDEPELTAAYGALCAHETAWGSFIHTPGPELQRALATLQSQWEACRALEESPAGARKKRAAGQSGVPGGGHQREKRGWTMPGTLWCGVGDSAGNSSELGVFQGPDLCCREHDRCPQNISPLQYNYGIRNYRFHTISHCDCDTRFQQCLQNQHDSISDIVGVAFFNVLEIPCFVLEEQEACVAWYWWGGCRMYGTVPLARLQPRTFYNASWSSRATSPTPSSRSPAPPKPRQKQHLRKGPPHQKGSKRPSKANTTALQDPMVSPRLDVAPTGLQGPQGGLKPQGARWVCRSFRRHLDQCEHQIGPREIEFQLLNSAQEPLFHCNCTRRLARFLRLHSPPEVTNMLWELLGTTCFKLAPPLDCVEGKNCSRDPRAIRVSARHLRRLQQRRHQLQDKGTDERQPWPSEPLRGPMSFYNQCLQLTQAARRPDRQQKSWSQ
MsrA inh confirm: bovine MsrA inhibitors, retest, confirmation, biochemical, absorbance, HTS; shares compounds with MsrA inh; purified bovine MsrA, absorbance read-out; inhibition, % at 15.5 µM; 2,300 compounds, 41% hits; AID 651822, 2012;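 also: coupled to thioredoxin reductase with NADPH and selenocystamine and DMSO as substrate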
Numbers stand for hits; n = inactive; x = no result shown; ! = not confirmed by another sample. An excerpt weighted towards active compounds, which were near 3.2% of everything screened. Rule as the data show it, unless noted: active = inhibition above about 4.5%; inactive = the rest.

SMILES	rCAG binder	bovine MsrA act	PG9 binder	MsrA inh	HGIII-sPLA2 inh	MsrA inh confirm
O=C(OCC#CCSc1nnc(-c2ccc(Cl)cc2)o1)c1ccc(F)cc1	x	x	x	x	n	x
COc1ccc(-c2nc3ccccc3nc2-c2ccc(OC)cc2)cc1	n	n	n	n	n	x
NC(=Nc1cccc(F)c1)NC(=O)OCc1ccccc1	n	x	x	x	n	x
Cn1c2c(c(=O)n(C)c1=O)C(C(F)(F)F)(C(F)(F)F)N=C(c1ccccc1Cl)N2	n	n	n	9.1	n	6.7
Cc1cc(C(=O)N/N=C/c2ccc(O)c([N+](=O)[O-])c2)n[nH]1	n	n	n	6.8	n	6.0
Cc1c(O)ccc(C(=O)COc2ccccc2F)c1O	n	n	n	4.8	n	n
COc1ccc2c(c1)CNC2CS(=O)(=O)NCc1ccc(F)cc1 (centres undefined)	n	x	x	x	n	x
C(=C\c1ccco1)/C=N/n1cnnc1	n	n	n	4.7	n	5.7
O=C(OCc1cn(Cc2cccc(C(F)(F)F)c2)nn1)N1CCOCC1	n	x	x	x	n	x
CCC[C@H]1[C@@H](OC(=O)NCc2cccc(C(F)(F)F)c2)CC[C@@]23CCCN2C(=O)CCC[C@@H]13	x	x	x	x	n	x
CN(Cc1ccccc1)S(=O)(=O)c1nnc(NC(=O)c2ccc(F)cc2)s1	n	n	n	n	n	x
COc1ccc(/C=N/N=C2/NC(=O)C(CC(=O)O)S2)cc1OCc1ccc(Cl)cc1 (centres undefined)	n	n	n	7.3	n	5.9
O=C(N/N=C/c1c[nH]c2ccccc12)c1ccn(Cc2ccc(Cl)cc2Cl)n1	n	n	n	n	n	x
N/C(=N\N=C\c1ccc(O)cc1)c1nonc1N	n	n	n	6.4	n	n
CS(=O)(=O)N1CCC[C@]2(CC[C@H](CCC#N)O2)C1	n	x	x	x	n	x
CCn1ncc([N+](=O)[O-])c1C(=O)Nc1c(C)cccc1C	n	n	n	14	n	6.7
CCOC(=O)N1CCN(C(=O)CNC(=O)c2nn(-c3ccc(OC)c(OC)c3)c(=O)c3ccccc23)CC1	n	n	n	n	n	x
O=C(COc1ccccc1F)c1ccc(O)cc1O	n	n	n	7.6	n	n
COc1ccc(C(=O)N/N=C/c2ccc(N3CCOCC3)s2)cc1OC	n	n	n	n	n	x
CN(C)[C@H]1CCN(c2ccc3c(c2)O[C@@H]2CCN(C2)S3(=O)=O)C1	n	x	x	x	n	x
COCCCNc1nc2ccccc2nc1NS(=O)(=O)c1ccc(Cl)cc1	n	n	n	n	n	x
COc1cc(C=NN=c2sc3ccccc3n2C)ccc1OCCO	n	x	n	n	n	x
CC(SC(C)C(=O)NN=Cc1c[nH]c2ccccc12)C(=O)NN=Cc1c[nH]c2ccccc12 (centres undefined)	n	n	n	5.0	n	n
CC(=O)Nc1nc2ncccn2c1-c1ccc(C)cc1	n	x	x	x	n	x
CC(SCc1ccccc1)C(=O)Nc1ccc(F)cc1 (centres undefined)	n	n	n	n	n	x
SMILES	rCAG binder	bovine MsrA act	PG9 binder	MsrA inh	HGIII-sPLA2 inh	MsrA inh confirm
O=S(=O)(Nc1ccc2cn[nH]c2c1)c1cc(Br)ccc1Br	n	n	n	6.2	n	n
C[C@@H]1OC(C2CCCCC2)N(C)[C@H]2C[C@H]3c4cc(N5CCOCC5)ccc4CCN3C[C@@H]12 (some centres undefined)	n	x	x	x	n	x
Cc1c(C)c2c(OCC(=O)O)cc3c(c2oc1=O)CCC(C)(C)O3	n	n	n	n	n	x
CC(C)C1S/C(=N/N=C/c2cccs2)NC1=O (centres undefined)	n	n	n	6.8	n	n
CC(=O)Nc1cccc(C(=O)N/N=C/c2c[nH]c3ccccc23)c1	n	n	n	5.8	n	n
COCCn1c(SCC(=O)c2c(N)n(C3CC3)c(=O)[nH]c2=O)nnc1-c1ccc(Cl)cc1	n	n	n	6.0	n	n
Cn1ccc(C(=O)N/N=C/c2c[nH]c3ccccc23)n1	n	n	n	5.7	n	n
CC(=O)Nc1ccc(N=C(C2=C(O)c3ccccc3C2=O)c2ccccc2)cc1	n	n	n	4.7	n	n
Cc1ccc(-c2nc3cc(C)c(Br)c(C)n3c2CC(C)(C)C)cc1	n	n	n	n	n	x
O=C(CN1c2cccc3cccc(c23)S1(=O)=O)N1CCN(c2ccccc2)CC1	n	n	n	n	n	x
O=C(N/N=C/c1ccc(O)c([N+](=O)[O-])c1)C(O)(c1ccccc1)c1ccccc1	n	n	n	6.4	n	4.9
Cc1ccc(S(=O)(=O)n2ccc(-c3c(-c4ccc(F)cc4)noc3C)n2)cc1	n	x	x	x	n	x
O=c1oc2ccccc2c(NC(c2ccccc2)c2ccccc2)c1[N+](=O)[O-]	n	n	n	62	n	56
O=C(O)c1ccc(C=NNC(=O)c2cc(-c3ccc(Cl)cc3)n[nH]2)cc1	n	x	x	x	n	x
COC(=O)c1ccc(OCC(=O)c2ccc(O)cc2O)cc1	n	n	n	5.0	n	n
CCCCN1CCN(C2=NC(=O)N(c3ccc(Br)cc3)C(=O)C2)CC1	n	x	x	x	n	x
Cc1c(O)ccc(C(=O)CN2C(=O)c3ccccc3C2=O)c1O	n	n	n	5.7	n	n
CN(C)c1ccc(C=NCC2(O)CCOC(C)(C)C2)cc1 (centres undefined)	n	n	n	5.2	n	4.8
Cc1ccc(Nc2n[nH]c(C)c2[N+](=O)[O-])c(C)c1	n	n	n	10	n	9.1
Cc1c(N=C/C=C2/N(C)c3ccccc3C2(C)C)c(=O)n(-c2ccccc2)n1C	n	n	n	5.7!	n	n
S=C(NCC1CCCCC1)Nc1ccc(Oc2ccccc2)cc1	n	n	n	n	n	x
CCN1CCCCC(NC(=O)c2cccc(C(F)(F)F)c2)C1=O (centres undefined)	n	x	x	x	n	x
O=C(OCC#CCSc1nnc(-c2cccc3ccccc23)o1)c1ccsc1	x	x	x	x	n	x
CC(c1c[nH]c2ccccc12)c1cn(C)c2ccccc12 (centres undefined)	n	x	x	x	n	x
CCOC(=O)C1CCN(C(=O)C(Cc2ccc3c(c2)OCO3)NC(C)=O)CC1 (centres undefined)	n	x	x	x	n	x
COCCCN1C(=O)[C@H](CC(=O)NCC2CCCCC2)[C@]2(C(=O)OC)CCCCC=C12	n	x	x	x	n	x
O=C(O)c1ccc(N/N=C/c2cc3ccccc3nc2Cl)cc1	n	n	n	n	n	x
O=C(Cc1c[nH]c2ccccc12)Nc1ccc(Nc2cccnc2)c(-c2cc(F)cc(F)c2)c1	n	x	n	n	n	x

Source: PubChem BioAssay (The Scripps Research Institute Molecular Screening Center)
